# LmPK inh: LmPK (Leishmania mexicana) enzyme inhibition; Q27686; Potency, µM (titrated, usually from 57.5 µM), for the others: at the highest dose activity change, negative = inhibition, hits mostly inhibitors; actives 0.37% (n = 290,000); purified LmPK, Kinase-Glo ATP luminescence, 1 h; note: potency is the fitted concentration of half-maximal effect
# Target sequence (Q27686 whole entry, looked up): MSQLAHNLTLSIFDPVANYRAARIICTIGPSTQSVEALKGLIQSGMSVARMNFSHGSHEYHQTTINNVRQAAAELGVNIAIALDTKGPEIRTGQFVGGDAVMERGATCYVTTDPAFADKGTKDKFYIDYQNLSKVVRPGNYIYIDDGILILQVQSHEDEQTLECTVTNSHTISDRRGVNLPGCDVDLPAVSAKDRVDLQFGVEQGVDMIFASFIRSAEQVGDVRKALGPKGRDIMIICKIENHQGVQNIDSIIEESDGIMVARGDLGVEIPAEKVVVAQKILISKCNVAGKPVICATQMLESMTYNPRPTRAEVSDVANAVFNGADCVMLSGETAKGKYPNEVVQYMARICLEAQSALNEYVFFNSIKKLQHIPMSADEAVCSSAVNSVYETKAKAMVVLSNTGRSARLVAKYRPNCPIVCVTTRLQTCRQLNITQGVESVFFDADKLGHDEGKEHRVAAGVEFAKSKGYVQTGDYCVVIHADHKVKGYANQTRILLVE
#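 ATP generated from ADP (0.1 mM) and PEP (0.5 mM) by 0.1 nM LmPK over 1 h at room temperature (pH 7.2 imidazole buffer) was detected by coupled luciferase luminescence. Values were normalized to uninhibited and no-enzyme wells.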
# Vaccinia mCherry: vaccinia inhibition (mCherry reporter). Vaccinia virus mCherry reporter infection, fluorescence. Potency, µM (top dose mostly 36.5 µM), inactives show at the top dose activity change, negative = inhibition, hits mostly inhibitors. actives 0.63% (n = 310,000). AID 720579; calls by dose curve; tested in A549 cells; note: potency is the fitted concentration of half-maximal effect; nearly all actives have a fitted effect of over 35% in size
# VACV Venus inh: vaccinia inhibition (Venus reporter). actives 0.46% (n = 330,000). AID 720580. Vaccinia virus Venus reporter expression, fluorescence. Potency, µM (series often up to 36.5 µM), for inactives: at the top dose activity change, negative = inhibition, hits mostly inhibitors; calls by dose curve; tested in A549 cells; note: potency is the fitted concentration of half-maximal effect; nearly all actives have a fitted effect of over 30% in size
# HCMV antiviral: blocks human cytomegalovirus replication | AID 1259415 | actives 4.5% (n = 410,000) | activity change, negative = inhibition, % at 57.5 µM | HFF cells, HCMV-luciferase reporter, 72 h; hits give low values; in the data active = activity change below about -60%; inconclusive = no clear call, values can overlap the other calls; inactive = above about -39%
#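 After 16 h attachment at 37C, HFF cells received test compound and HCMV-luciferase (1 PFU/cell); reporter luminescence read 72 h later, data normalized against buffer-only and known inhibitor Salinomycin.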
# TbPYK inhibitor: T. brucei pyruvate kinase inhibition; actives 0.12% (n = 410,000); Potency, µM (doses to about 76.8 µM), without a hit: top-dose activity, negative = inhibition, actives largely listed as inhibitors; AID 624173; TbPYK enzyme, Kinase-Glo Plus ATP luminescence, 45 min; Q57TT1; note: potency is the fitted concentration of half-maximal effect; nearly all actives have a fitted effect of over 50% in size
#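 Readout: single end-point luminescence (Kinase-Glo Plus, 10 min). Reaction conditions were TbPYK/substrate plus 130 uM ADP, 45 min at RT, pH 7.2 TEA buffer. No-enzyme wells served as controls, and data were normalized before concentration-response fitting.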
# * hit, by the source's call; i = inactive; ? = inconclusive; / = not tested or not shown; + = active, no number; ! = a repeat was not active; [ ] = dose if it differs, or a comment. Sampled rows, rich in hits. Any-hit rate of the full collection: about 5%. Unless noted, calls come from the whole dose curve; as a rule, active = well fitted curve in the direction sought with a large enough effect; inconclusive = small, poorly fitted or top-dose-only effect, or another doubt; inactive = no such curve, though single readings can be large; an effect the other way counts as inactive or inconclusive. % is set by controls: 0 for no effect and ±100 for the full control effect.
SMILES,LmPK inh,Vaccinia mCherry,VACV Venus inh,HCMV antiviral,TbPYK inhibitor
CCN(Cc1ccncc1)Cc1nc(CC2CC2)no1,2.0%,-19.3%,-10.9%,-60.1*,4.8%
Cc1nn2cc(-c3ccc(-c4ccccc4)cc3)nc2s1,-11.9%,/,-14.2%,8.3,-8.3%
COc1ccc(C(=O)Nc2ccc(Cl)cc2C(=O)N2CCCC(C)C2)cc1 (stereo unspecified),4.0%,/,-0.4%,-100.0*,-3.2%
O=C1CN(C(=O)COc2ccc(Cl)c(Cl)c2)c2ccccc2N1,/,i,-16.4%,-66.3*,-14.3%
CC(=O)Nc1ccc2sc(NC(=O)CN3CCOCC3)nc2c1,4.9%,i,-11.5%,-7.0,-2.9%
CCC1CCCCN1S(=O)(=O)c1ccc(C(=O)Nc2sc3c(c2C(N)=O)CCC3)cc1 (stereo unspecified),/,-11.0%,-9.8%,-30.9,-1.8%
CCOc1ccc(NC(=O)CNC(=O)c2ccc([N+](=O)[O-])cc2)cc1,-0.5%,i,-10.6%,-21.0,-0.2%
CCCc1cc(=O)oc2c3c(c4c(c12)OC(C)(C)C=C4)OC(C)C(C)C3O (stereo unspecified),9.8%,11.2µM*,?,-76.9*,-2.7%
COc1ccc(C2/C(=C(/O)c3ccccc3)C(=O)C(=O)N2CCCN2CCOCC2)cc1 (stereo unspecified),21.9%,/,/,75.3,2.5%
COc1nc(N)nc(NC(=O)c2cccs2)c1N=O,/,-3.9%[7.34 µM],-3.4%[7.34 µM],-77.6*,-0.2%
O=C(Cc1ccc(-n2c(=O)c3sccc3n(CC(=O)Nc3ccccc3)c2=O)cc1)NCc1ccco1,1.7%,i,-17.4%,-37.2,-1.4%
COC(=O)C1=C(C)NC(=O)/C1=C\c1cc(C)n(-c2ccccc2C)c1C,0.0%,?,-16.3%,-27.6,-1.0%
Cn1c(N2CCN(c3ccccn3)CC2)nc2c1c(=O)n(Cc1ccc(Cl)cc1)c(=O)n2C,3.4%,/,-12.5%,-84.1*,-2.1%
CC(OC(=O)CNC(=O)c1ccc2ccccc2c1)C(=O)NC1CCCCC1C (stereo unspecified),1.2%,-21.1%,-15.8%,96.1,-1.3%
Cc1cc(C)c(S(=O)(=O)N2CCN(C(=O)CN3C(=O)NC4(CCCC4)C3=O)CC2)c(C)c1,2.4%,i,-13.7%,-67.9*,5.1%
CCOC(=O)N1CCN(C(=O)c2cccc(N3C(=O)NC4CC3(C)Oc3ccc(Cl)cc34)c2)CC1 (stereo unspecified),-6.2%,-4.9%,-24.1%,-71.3*,0.0%
O=C(CCCn1c(=O)[nH]c2ccc(Br)cc2c1=O)N1CCN(c2cccc(Cl)c2)CC1,/,?,-24.8%,-99.8*,6.5%
CCN1C(=O)[C@H]2[C@@H](c3ccc(-c4cccc(Cl)c4)cc3)N[C@@](Cc3ccccc3)(C(=O)OC)[C@H]2C1=O,/,?,-24.4%,-4.9,-4.1%
CCC(=O)Oc1ccc2c(C)c(Cl)c(=O)oc2c1,2.0%,-15.1%,-7.9%,-4.5,-0.8%
COc1cccc(-c2nc(CS(=O)(=O)CC(=O)N3CCN(C)CC3)c(C)o2)c1,1.8%,-8.4%,-12.1%,1.4,0.0%
CCSC1=NCCN1S(=O)(=O)c1ccc2ccccc2c1,-5.7%[11.5 µM],-6.0%,-12.9%,?,-0.4%
Cc1ccc(N(C(=O)CCl)C(C(=O)NC2CCCCC2)c2cccnc2)cc1C (stereo unspecified),-0.2%,?,7.08µM*,-98.9*,-4.8%
CCOc1ccc(NC(=O)CSc2nc(-c3cccs3)cc(C(F)(F)F)c2C#N)cc1,/,2.6%,10.0%,5.1,-24.0%
COCCn1c(CCc2ccccc2)n[nH]c1=S,-9.9%,i,-7.1%,13.8,?
Cc1ccc(OC(=O)N(C)C[C@H]2OCc3cnnn3CCCC(=O)N([C@H](C)CO)C[C@H]2C)cc1,/,/,/,-7.5,/
SMILES,LmPK inh,Vaccinia mCherry,VACV Venus inh,HCMV antiviral,TbPYK inhibitor
COc1ccc(NS(=O)(=O)c2cccc(C(=O)NNC(=O)NCCCl)c2)cc1,0.3%,7.5%,-1.1%,-64.9*,-4.9%
Cc1c(/C=C/C(=O)c2ccc(C(C)C)cc2)cnn1C,-2.1%,-11.0%,-14.0%,-87.1*,-3.8%
COc1ccc(N=c2scc(-c3ccc(OC)cc3)n2CCO)cc1,3.7%,/,/,-74.0*,-3.1%
CCOC(=O)C1CCN(C(=O)CCCCn2c(=O)[nH]c3ccccc3c2=O)CC1,-3.0%,-21.2%,-5.6%,-79.2*,-21.4%
O=C(/C=C/c1ccccc1)c1cc(Br)ccc(=O)c1O,13.8%,/,?,-106.6*,?
Cc1ccc2c(c1)[C@H]1[C@H](CO2)[C@H](c2ccccc2)[C@]2(C)C(=O)Nc3cc(F)c(F)cc3C(=O)N12,/,-19.0%,?,-69.9*,-9.6%
CCc1ccc(-c2[nH]c3c(c2-c2sc(C)c(C(=O)OC)c2O)c(=O)[nH]c(=O)n3C)cc1,/,-15.0%,3.3%,-10.3,-9.4%
CCc1ccc(-c2csc(NC(=O)C3CC(=O)N(c4ccc5c(c4)OCCO5)C3)n2)cc1 (stereo unspecified),-0.1%,-28.1%,?,-84.3*,9.1%
COCC(=O)NCc1nc2cccnc2n1Cc1ccc(F)cc1,/,-3.1%,-1.2%,4.6,-2.8%
C=CCN(c1ccccc1)S(=O)(=O)c1cccc(C(=O)N2CC(C)CC(C)C2)c1 (stereo unspecified),2.3%,-26.3%,-23.6%,-85.0*,-4.5%
O=c1c2ccccc2[nH]c(=S)n1Cc1ccccc1,1.2%,i,-12.2%,-12.8,-8.1%
O=C(CN1C(=O)NC2(CCCC2)C1=O)Nc1ccc(F)c(Cl)c1,0.5%,-2.8%,-1.8%,29.5,-0.1%
COc1cc(C(CC(=O)NCc2ccccc2Cl)N2Cc3ccccc3C2=O)cc(OC)c1OC (stereo unspecified),/,1.5%,-6.2%,8.2,5.1%
O=C(Nc1ccccc1C(=O)N/N=C/c1ccc(O)cc1)c1ccccc1,14.1µM*,/,/,19.2,-22.6%
Cc1ccc(CCNC(=O)c2ccc3c(c2)c(C)c(C)n3Cc2ccccc2)cc1,/,-14.8%,-5.5%,0.0,-10.7%[15.4 µM]
COc1ccc(NC(=O)C#Cc2ccccc2)cc1OC,-10.2%,?,?,-88.1*,-0.5%
COc1ccc(NC(=O)C(=O)NCCc2ccccc2)cc1OC,/,-13.7%,?,-63.7*,4.7%
CCc1n[nH]c(=S)n1/N=C/c1ccc(N(C)c2ccccc2)cc1,-3.9%,-15.1%,-12.7%,-22.5,?
COc1ccc(NC(=O)CSc2ccc(-c3sc(C)nc3C)nn2)cc1,-3.5%,-14.2%,-5.1%,31.0,11.7%
CC(C)Oc1ccc(C(=O)NCC(=O)OCC(=O)N(C)Cc2cccs2)cc1,2.9%,?,2.1%,-8.2,-1.6%
Cc1nnc(N2CCC(C(=O)NCc3ccc(N(C)C)cc3)CC2)c2nn(-c3ccccc3)c(C)c12,/,12.6µM*,12.6µM*,?,3.8%
CC(C)CC1C(=O)N(Cc2cn(Cc3ccco3)nn2)CCS(=O)(=O)N1Cc1ccc(-c2cccc(N(C)C)c2)cc1 (stereo unspecified),/,-14.2%,-25.9%,-100.8*,-12.2%
Cc1ccccc1Nc1nc(N2CCOCC2)nc(N2CCOCC2)n1,-8.8%,i,-6.7%,+,-1.5%
